Experimental data as given in PubChem BioAssay (EPA / NIEHS).
Calls of active or inactive are those of the source. How the source made its calls: active means hit-call score of the fitted dose curve at least 0.9, where 1 is the maximum; inactive means score below 0.9.

Experiments:
[1] = ATG_Ets_CIS: Attagene CIS-FACTORIAL HepG2 Assay for human Erythroblast Transformation Specific (ETS) (AID 2282941); details: HepG2 ETS cis-reporter transcription, actives raise or lower the signal
Procedure, shortened: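 Bidirectional fit versus DMSO of reporter mRNA signal, detected by RT-PCR and capillary electrophoresis in HepG2 cells transiently transfected with cis-element reporters and dosed 24 h.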

[2] = biological target: Hepatocyte nuclear factor 3-beta (Homo sapiens) (UniProt Q9Y261); assay: ATG_FoxA2_CIS: Attagene CIS-FACTORIAL HepG2 Assay for human Forkhead box A2 (FOXA2) (AID 2282942); details: HepG2 cis-reporter transcription factor activity, 24 h; actives raise or lower the signal
Hepatocyte nuclear factor 3-beta (Homo sapiens), sequence (Q9Y261 whole entry, looked up): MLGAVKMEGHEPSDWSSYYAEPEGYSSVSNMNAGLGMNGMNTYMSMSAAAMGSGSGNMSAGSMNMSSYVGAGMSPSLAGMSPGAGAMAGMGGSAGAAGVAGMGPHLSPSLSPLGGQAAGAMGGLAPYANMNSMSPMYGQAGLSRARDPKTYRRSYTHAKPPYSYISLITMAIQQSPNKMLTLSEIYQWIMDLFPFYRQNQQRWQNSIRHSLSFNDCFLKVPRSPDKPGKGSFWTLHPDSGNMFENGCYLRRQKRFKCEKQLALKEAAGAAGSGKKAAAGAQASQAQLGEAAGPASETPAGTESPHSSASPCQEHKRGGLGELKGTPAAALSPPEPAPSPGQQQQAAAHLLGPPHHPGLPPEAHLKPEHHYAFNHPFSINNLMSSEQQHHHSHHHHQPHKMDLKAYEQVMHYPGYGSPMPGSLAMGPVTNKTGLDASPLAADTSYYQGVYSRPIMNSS
Procedure, shortened: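 Endogenous transcription factor activity was read in HepG2 cells carrying transiently transfected cis-promoter reporter units. After 24 h dosing, reporter mRNA was quantified by RT-PCR and capillary electrophoresis, and values fitted bidirectionally versus DMSO.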

[3] = ATG_FoxO_CIS: Attagene CIS-FACTORIAL HepG2 Assay for human Forkhead box O (FoxO) (AID 2282943); details: HepG2 Attagene cis-reporter, FoxO element, mRNA; actives raise or lower the signal
Procedure, shortened: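 Read-out: fluorescence of 6-FAM-labelled reporter cDNA fragments resolved by capillary electrophoresis. Transiently transfected HepG2 cells were dosed for 24 h; activity fitted in both directions relative to DMSO controls.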

[4] = ATG_GATA_CIS: Attagene CIS-FACTORIAL HepG2 Assay for human GATA Binding Protein (AID 2282944); details: HepG2 GATA cis-element reporter, Attagene multiplex mRNA; actives raise or lower the signal
Procedure, shortened: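 Reporter transcripts from a GATA cis-regulated unit, among multiplexed reporters in transfected HepG2 cells, were measured by RT-PCR with capillary electrophoresis after 24 h dosing. Induction or loss scored relative to DMSO.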

[5] = ATG_GLI_CIS: Attagene CIS-FACTORIAL HepG2 Assay for human Zinc Finger Protein GLI1 (AID 2282945); details: HepG2, Attagene cis-factorial reporter mRNA, GLI element; actives raise or lower the signal
Procedure, shortened: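 Transiently transfected HepG2 cells report endogenous transcription factor activity via cis-element-driven reporter units. After 24 h compound exposure, reporter mRNA was measured by RT-PCR with capillary electrophoresis; bidirectional fitting against DMSO baseline.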

[6] = ATG_GRE_CIS: Attagene CIS-FACTORIAL HepG2 Assay for human Glucocorticoid Response Elements (GRE) (AID 2282947); details: HepG2 GRE cis-reporter, Attagene multiplex mRNA; actives raise or lower the signal
Procedure, shortened: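 Fluorescence intensity of reporter-specific cDNA fragments, separated by capillary electrophoresis, provides the signal. Constructs carry cis-regulating promoters in transiently transfected HepG2 liver cells; 24 h incubation; fitting is bidirectional against DMSO.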

[7] = ATG_M_32_CIS: Attagene CIS-FACTORIAL HepG2 Assay for M32 Transcription Factor (Internal Marker) (AID 2282949); details: HepG2 Attagene cis-factorial M32 reporter, mRNA; actives raise or lower the signal;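 further: background control marker of the multiplexed CIS panel rather than a real target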
Procedure, shortened: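 HepG2 transfectants (cis-regulated reporter transcription units) dosed 24 h. Reporter mRNA by RT-PCR plus CE, analysed as gain or loss relative to DMSO.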

[8] = ATG_M_06_CIS: Attagene CIS-FACTORIAL HepG2 Assay for M06 Transcription Factor (Internal Marker) (AID 2282950); details: HepG2 Attagene CIS-FACTORIAL M06 internal marker reporter; actives raise or lower the signal
Procedure, shortened: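 Serves as a background control readout. Transfected HepG2 exposed to compounds for 24 h, then reporter transcripts quantified by fluorescent RT-PCR and capillary electrophoresis. Both directions fitted against DMSO baseline.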

[9] = biological target: Hypoxia-inducible factor 1-alpha (Homo sapiens) (UniProt Q16665); assay: ATG_HIF1a_CIS: Attagene CIS-FACTORIAL HepG2 Assay for human Hypoxia Inducible Factor 1 (HIF1A) (AID 2282951); details: HepG2 Attagene cis-factorial HIF1a reporter transcription; actives raise or lower the signal
Hypoxia-inducible factor 1-alpha (Homo sapiens), sequence (Q16665 whole entry, looked up): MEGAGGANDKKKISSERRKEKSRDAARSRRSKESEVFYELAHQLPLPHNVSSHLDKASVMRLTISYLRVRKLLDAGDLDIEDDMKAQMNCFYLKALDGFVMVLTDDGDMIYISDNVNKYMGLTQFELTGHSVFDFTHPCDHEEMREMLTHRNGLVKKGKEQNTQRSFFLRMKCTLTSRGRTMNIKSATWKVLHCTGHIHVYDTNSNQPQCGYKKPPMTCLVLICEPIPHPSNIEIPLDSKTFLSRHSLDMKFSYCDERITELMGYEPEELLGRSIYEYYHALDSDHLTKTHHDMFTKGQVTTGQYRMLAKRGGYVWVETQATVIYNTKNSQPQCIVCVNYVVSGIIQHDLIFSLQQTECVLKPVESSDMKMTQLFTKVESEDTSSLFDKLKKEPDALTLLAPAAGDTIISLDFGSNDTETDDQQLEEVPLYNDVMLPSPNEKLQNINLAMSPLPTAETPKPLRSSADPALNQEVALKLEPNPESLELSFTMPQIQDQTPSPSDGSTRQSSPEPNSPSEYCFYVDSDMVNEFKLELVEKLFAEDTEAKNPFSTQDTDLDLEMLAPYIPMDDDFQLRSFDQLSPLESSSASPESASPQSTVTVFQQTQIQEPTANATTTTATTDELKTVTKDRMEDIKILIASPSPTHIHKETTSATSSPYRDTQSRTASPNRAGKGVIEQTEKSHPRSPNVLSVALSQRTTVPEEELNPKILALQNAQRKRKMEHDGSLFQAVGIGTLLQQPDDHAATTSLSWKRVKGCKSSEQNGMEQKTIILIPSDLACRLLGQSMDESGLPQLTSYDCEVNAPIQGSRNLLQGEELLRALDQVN
Procedure, shortened: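 Measures endogenous transcription-factor activity through cis-regulated reporter mRNA in HepG2. Cells dosed 24 h; transcripts quantified by RT-PCR with 6-FAM-labelled products separated by capillary electrophoresis; DMSO serves as negative control.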

[10] = biological target: Hepatocyte nuclear factor 6 (Homo sapiens) (UniProt Q9UBC0); assay: ATG_HNF6_CIS: Attagene CIS-FACTORIAL HepG2 Assay for human Hepatocyte Nuclear Factor 6 (HNF6) (AID 2282952); details: HepG2 Attagene cis-factorial HNF6 reporter transcription; actives raise or lower the signal
Hepatocyte nuclear factor 6 (Homo sapiens), sequence (Q9UBC0 whole entry, looked up, the tested form may be a part): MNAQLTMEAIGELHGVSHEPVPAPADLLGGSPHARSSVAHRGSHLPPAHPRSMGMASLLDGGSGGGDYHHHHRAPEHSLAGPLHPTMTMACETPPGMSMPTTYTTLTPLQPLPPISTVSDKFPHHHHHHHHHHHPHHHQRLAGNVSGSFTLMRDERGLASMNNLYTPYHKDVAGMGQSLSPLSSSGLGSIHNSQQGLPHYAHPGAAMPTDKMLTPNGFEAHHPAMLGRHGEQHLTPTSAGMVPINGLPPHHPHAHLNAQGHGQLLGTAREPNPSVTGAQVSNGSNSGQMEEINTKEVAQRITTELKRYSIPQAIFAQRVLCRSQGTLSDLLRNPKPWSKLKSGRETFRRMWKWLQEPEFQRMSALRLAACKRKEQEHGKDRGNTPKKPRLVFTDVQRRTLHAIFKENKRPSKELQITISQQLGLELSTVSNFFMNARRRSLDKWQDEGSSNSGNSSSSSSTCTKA
Procedure, shortened: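 First, HepG2 cells were transfected with the multiplexed cis reporter library and dosed with chemical for 24 h. Next, RNA was reverse-transcribed, PCR-amplified and fluorescently labelled. Finally, HpaI-digested fragments were read by capillary electrophoresis.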

[11] = biological target: Heat shock factor protein 1 (Homo sapiens) (UniProt Q00613); assay: ATG_HSE_CIS: Attagene CIS-FACTORIAL HepG2 Assay for human Heat Shock Transcription Factor 1 (HSE) (AID 2282953); details: HepG2 HSE cis-reporter, Attagene RNA transcription; actives raise or lower the signal
Heat shock factor protein 1 (Homo sapiens), sequence (Q00613 whole entry, looked up): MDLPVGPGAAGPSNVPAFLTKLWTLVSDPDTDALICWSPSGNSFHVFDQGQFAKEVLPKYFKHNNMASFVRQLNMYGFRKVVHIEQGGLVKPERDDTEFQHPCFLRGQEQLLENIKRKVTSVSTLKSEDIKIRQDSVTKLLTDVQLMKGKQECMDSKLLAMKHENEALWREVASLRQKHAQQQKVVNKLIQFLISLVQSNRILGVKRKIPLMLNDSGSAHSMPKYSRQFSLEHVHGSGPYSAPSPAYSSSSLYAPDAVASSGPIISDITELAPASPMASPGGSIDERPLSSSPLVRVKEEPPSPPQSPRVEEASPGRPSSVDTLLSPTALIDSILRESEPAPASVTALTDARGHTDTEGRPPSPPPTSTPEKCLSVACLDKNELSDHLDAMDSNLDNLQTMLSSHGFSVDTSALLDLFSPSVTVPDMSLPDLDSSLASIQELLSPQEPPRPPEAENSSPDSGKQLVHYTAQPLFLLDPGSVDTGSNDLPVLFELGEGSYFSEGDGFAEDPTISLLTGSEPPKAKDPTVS
Procedure, shortened: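 Endogenous transcription factor activity in transiently transfected HepG2, read as reporter mRNA by RT-PCR with fluorescent capillary electrophoresis after 24 h. Gain or loss of signal fitted versus DMSO baseline.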

[12] = ATG_MRE_CIS: Attagene CIS-FACTORIAL HepG2 Assay for human Metal Responsive Element (MRE) (AID 2282954); details: HepG2 MRE cis-reporter transcription, Attagene multiplex; actives raise or lower the signal
Procedure, shortened: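 Measured here is mRNA induction from an MRE cis-element reporter in HepG2 after 24 h, quantified by fluorescence of labelled RT-PCR products on capillary electrophoresis; gain- and loss-of-signal fits use DMSO as baseline.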

[13] = biological target: Paired box protein Pax-6 (Homo sapiens) (UniProt P26367); assay: ATG_Pax6_CIS: Attagene CIS-FACTORIAL HepG2 Assay for human Paired Box 6 (PAX6) (AID 2282956); details: HepG2 CIS-FACTORIAL PAX6 reporter transcription, RNA readout; actives raise or lower the signal
Paired box protein Pax-6 (Homo sapiens), sequence (P26367 whole entry, looked up): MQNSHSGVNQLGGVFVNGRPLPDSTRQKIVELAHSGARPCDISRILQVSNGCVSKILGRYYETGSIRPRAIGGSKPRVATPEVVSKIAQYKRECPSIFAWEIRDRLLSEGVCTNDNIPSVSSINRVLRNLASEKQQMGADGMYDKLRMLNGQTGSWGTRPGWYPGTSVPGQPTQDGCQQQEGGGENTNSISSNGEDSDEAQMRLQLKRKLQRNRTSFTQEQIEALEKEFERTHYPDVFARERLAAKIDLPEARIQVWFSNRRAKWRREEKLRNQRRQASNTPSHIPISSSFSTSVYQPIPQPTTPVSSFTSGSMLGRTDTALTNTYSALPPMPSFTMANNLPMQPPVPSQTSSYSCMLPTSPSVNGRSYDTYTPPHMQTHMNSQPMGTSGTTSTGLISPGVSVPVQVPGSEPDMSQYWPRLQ
Procedure, shortened: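 DMSO-referenced bidirectional fits of reporter mRNA fluorescence; HepG2 with transient cis-promoter MRTUs, 24 h post-dose, RT-PCR plus capillary electrophoresis detection.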

[14] = ATG_PPRE_CIS: Attagene CIS-FACTORIAL HepG2 Assay for human Peroxisome Proliferator-activated Response Element (PPRE) (AID 2282958); details: HepG2 PPRE cis-element reporter, Attagene transcription factor profiling; actives raise or lower the signal
Procedure, shortened: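 Cells are first transfected transiently with the multiplexed reporter library, then dosed for 24 h. Total RNA is reverse-transcribed, amplified, fluorescently end-labeled and HpaI-cut before capillary electrophoresis; activity is fitted bidirectionally against DMSO controls.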

[15] = ATG_RORE_CIS: Attagene CIS-FACTORIAL HepG2 Assay for human RAR-related Orphan Receptor Element (RORE) (AID 2282959); details: HepG2 Attagene cis-factorial RORE reporter, mRNA; actives raise or lower the signal
Procedure, shortened: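 Cells were HepG2 carrying transfected cis-regulated reporter constructs, dosed for 24 hours. Total RNA was reverse-transcribed and reporter cDNA amplified, fluorescently labeled and sized by capillary electrophoresis. Activity was fitted bidirectionally relative to DMSO.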

[16] = ATG_Sox_CIS: Attagene CIS-FACTORIAL HepG2 Assay for human SRY-box transcription factor (SOX) (AID 2282960); details: HepG2 Attagene cis-factorial SOX reporter, mRNA; actives raise or lower the signal
Procedure, shortened: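 Transient MRTU transfection of HepG2; 24 h compound incubation; TriZol RNA, oligo(dT) RT, PCR, 6-FAM primer extension, HpaI cut, CE. Bidirectional fit, DMSO = baseline.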

[17] = ATG_ISRE_CIS: Attagene CIS-FACTORIAL HepG2 Assay for human Interferon Regulatory Factor 1 (IRF1) binding to an Interferon-Stimulated Response Element (ISRE) (AID 2282948); details: HepG2 ISRE cis-reporter (Attagene), mRNA transcription readout; actives raise or lower the signal
Procedure, shortened: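 Uses HepG2 liver cells transfected with cis-regulated reporters and measures mRNA 24 h post-dosing through RT-PCR, primer-extension labelling and capillary electrophoresis, with DMSO as negative control.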

[18] = ATG_PXRE_CIS: Attagene CIS-FACTORIAL HepG2 Assay for human Pregnane X Receptor Element (PXRE) (AID 2282957); details: HepG2 Attagene CIS-FACTORIAL PXRE reporter, mRNA; actives raise or lower the signal
Procedure, shortened: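 After a 24 h chemical incubation, total RNA from transfected HepG2 cells was reverse-transcribed and reporter cDNA amplified, FAM-labeled, HpaI-digested and sized by capillary electrophoresis. DMSO served as baseline for bidirectional curve fitting.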

[19] = ATG_PBREM_CIS: Attagene CIS-FACTORIAL HepG2 Assay for human Phenobarbital-responsive Enhancer Module (PBREM) (AID 2282955); details: HepG2 PBREM cis-reporter, Attagene multiplexed transcription; actives raise or lower the signal
Procedure, shortened: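 Fluorescence of labelled reporter cDNA fragments, resolved by capillary electrophoresis, gives mRNA induction in transfected HepG2 cells treated for 24 h; DMSO serves as negative control and baseline.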

[20] = biological target: Bile acid receptor (Homo sapiens) (UniProt Q96RI1); assay: ATG_IR1_CIS: Attagene CIS-FACTORIAL HepG2 Assay for human Nuclear Receptor Subfamily 1 Group H Member 4 (NR1H4), IR1 submotif (AID 2282946); details: IR1 reporter transcription, actives raise or lower the signal
Bile acid receptor (Homo sapiens), sequence (Q96RI1 whole entry, looked up): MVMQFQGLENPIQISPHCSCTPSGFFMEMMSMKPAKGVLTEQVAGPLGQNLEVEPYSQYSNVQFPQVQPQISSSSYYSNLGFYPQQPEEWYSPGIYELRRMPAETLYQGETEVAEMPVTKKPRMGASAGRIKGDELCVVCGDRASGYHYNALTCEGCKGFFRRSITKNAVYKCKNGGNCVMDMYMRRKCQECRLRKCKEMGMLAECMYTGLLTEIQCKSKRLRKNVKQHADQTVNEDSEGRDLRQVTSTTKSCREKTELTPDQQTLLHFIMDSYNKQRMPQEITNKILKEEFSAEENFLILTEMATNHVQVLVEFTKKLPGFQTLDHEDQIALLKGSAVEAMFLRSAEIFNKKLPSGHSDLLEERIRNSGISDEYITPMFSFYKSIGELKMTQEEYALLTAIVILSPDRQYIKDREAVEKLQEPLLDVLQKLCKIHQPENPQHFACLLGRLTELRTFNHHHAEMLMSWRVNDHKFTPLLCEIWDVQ
Procedure, shortened: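 Fluorescence of capillary-separated, HpaI-digested RT-PCR reporter products gave IR1-element mRNA induction in HepG2 cells 24 h after dosing. Endogenous transcription factors drove the cis-regulated reporters; activity was fitted bidirectionally against DMSO.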

Measured: AC50

CNC
not listed: [17] | [18] | [19] | [20]
inactive: all other assays above

CCC[CH2][Sn]([CH2]CCC)([CH2]CCC)[O]C(=O)c1ccccc1
active: [14] 0.0115 µM
not listed: [11] | [15] | [19] | [20]
inactive: all other assays above

C=CC#N
not listed: [14] | [17] | [20]
inactive: all other assays above

COC(=O)Cc1ccccc1
not listed: [12] | [17] | [18] | [20]
inactive: all other assays above

C[C@H]1O[C@@H](O[C@H]2[C@@H](O)C[C@H](O[C@H]3[C@@H](O)C[C@H](O[C@H]4CC[C@@]5(C)[C@H](CC[C@@H]6[C@@H]5CC[C@]5(C)[C@@H](C7=CC(=O)OC7)CC[C@]65O)C4)O[C@@H]3C)O[C@@H]2C)C[C@H](O)[C@@H]1O
active: [1] 0.0564 µM | [3] 0.472 µM | [4] 0.131 µM | [6] 0.123 µM | [17] 0.254 µM | [10] 0.0564 µM | [18] 0.0564 µM
not listed: [5] | [11] | [12]
inactive: all other assays above

COc1ccc(C=O)cc1OC
active: [18] 32 µM
not listed: [6] | [8] | [14] | [17] | [20]
inactive: all other assays above

C[C@]12CC[C@H](O)CC1=CC[C@@H]1[C@@H]2CC[C@]2(C)C(=O)CC[C@@H]12
active: [18] 27.3 µM
not listed: [9] | [17] | [20]
inactive: all other assays above
